Measured values published in PubChem BioAssay (NCATS).
Values without a mark were called inactive. Records with an inconclusive call do not appear. Calls of active or inactive are those of the source. Unless noted, the call rests on the fitted dose curve; in most records, active means well fitted curve in the direction sought with a large enough effect; inconclusive means small, poorly fitted or top-dose-only effect, or another doubt; inactive means no such curve, though single readings can be large; an effect the other way counts as inactive or inconclusive.

Test system: not listed separately
Test: qHTS assay for small molecule activators of the nuclear factor-kappa B (NF-kB) signaling pathway (AID 651749; active means well fitted activation curve with a large enough effect in the signal ratio; the % refers to the signal ratio; further: % of control where 0% means no effect)
Conditions: NF-kB-bla ME-180 cells, beta-lactamase FRET ratio, 16 h; activation: active compounds read high
Outline: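 NF-kB-bla ME-180 cells carrying a beta-lactamase reporter under an NF-kB response element, 2,000 cells/well, exposed to compound for 16 hr at 37C; FRET-based beta-lactamase fluorescence read-out of pathway activation.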

SMILES | activation [%]
CCOP(=O)(OCC)Oc1nc(Cl)c(Cl)cc1Cl | -2.7
CON=C(C(=O)OC)c1ccccc1CO/N=C(\C)c1cccc(C(F)(F)F)c1 | 3.5
CC1(C)CCC(Cc2ccc(Cl)cc2)C1(O)Cn1cncn1 (configuration not stated) | -0.913
CC(C)NC(=O)N1CC(=O)N(c2cc(Cl)cc(Cl)c2)C1=O | -3.11
[CH3][Sn]([CH3])([Cl])[Cl] | 0.645

Test system: not listed separately
Test: qHTS assay for environmental chemicals that activate the Aryl hydrocarbon Receptor (AhR) signaling pathway (AID 651777); further: nearly all actives have a fitted effect of over 15% in size; further: potency means the concentration at half of the fitted maximal effect; on activation: % of control where 0% means no effect
Conditions: 1A2-DRE human hepatoma cells, luciferase, 24 h; activation: active compounds read high
Outline: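 Luminescence (One-Glo, 30 min, room temperature) reports AhR-driven luciferase in stably transfected human hepatoma cells bearing DRE and CYP1A2 promoter. Cells (1,200/well) were treated with compound for 24 hr at 37 C in qHTS format.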

SMILES | activation [%] | Potency
CCOP(=O)(OCC)Oc1nc(Cl)c(Cl)cc1Cl | 3.16 | –
N#CC(Br)(Br)C(N)=O | -0.328 | –
ClC1=C(Cl)[C@]2(Cl)[C@H]3[C@H]([C@@H]4C=C[C@H]3C4)[C@]1(Cl)C2(Cl)Cl | 0.0639 | –
CC1(C)CCC(Cc2ccc(Cl)cc2)C1(O)Cn1cncn1 (configuration not stated) | -1.24 | –
CC(C)NC(=O)N1CC(=O)N(c2cc(Cl)cc(Cl)c2)C1=O | 14.5 | –
CCOCn1c(-c2ccc(Cl)cc2)c(C#N)c(Br)c1C(F)(F)F | -4.34 | –
[CH3][Sn]([CH3])([Cl])[Cl] | -0.285 | –
C=CCCC | – | 22.4 µM (active)

Target: Peroxisome proliferator-activated receptor alpha (Homo sapiens) (UniProt Q07869)
Sequence (Q07869 whole entry, looked up): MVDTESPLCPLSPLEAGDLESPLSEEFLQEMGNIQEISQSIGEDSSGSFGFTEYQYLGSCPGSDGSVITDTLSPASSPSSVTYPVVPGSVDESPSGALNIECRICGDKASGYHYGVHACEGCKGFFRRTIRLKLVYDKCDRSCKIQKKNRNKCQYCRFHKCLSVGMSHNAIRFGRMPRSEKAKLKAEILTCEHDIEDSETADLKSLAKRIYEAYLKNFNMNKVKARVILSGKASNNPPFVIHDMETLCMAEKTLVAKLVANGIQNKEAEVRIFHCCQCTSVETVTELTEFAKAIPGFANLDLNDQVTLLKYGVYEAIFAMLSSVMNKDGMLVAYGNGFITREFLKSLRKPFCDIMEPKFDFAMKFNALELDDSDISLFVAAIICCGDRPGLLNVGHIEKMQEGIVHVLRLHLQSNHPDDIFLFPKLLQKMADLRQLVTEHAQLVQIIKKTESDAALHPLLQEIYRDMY
Test: qHTS assay for small molecule agonists of the peroxisome proliferator-activated receptor alpha (PPARalpha) signaling pathway (AID 651778); further: % of control where 0% means no effect
Conditions: PathHunter PPARalpha complementation, chemiluminescence, 6 h; max response: active compounds read high
Outline: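 Enzyme-fragment complementation assay in which ligand-bound PPARalpha translocates and forms an active enzyme that generates chemiluminescence. Cells were plated overnight, exposed to compound for 6 hr at 37 C, and then given detection reagent for 60 min at room temperature.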

SMILES | max response [%]
CCOP(=O)(OCC)Oc1nc(Cl)c(Cl)cc1Cl | -1.51
N#CC(Br)(Br)C(N)=O | -5.1
CON=C(C(=O)OC)c1ccccc1CO/N=C(\C)c1cccc(C(F)(F)F)c1 | 3.69
CC1(C)CCC(Cc2ccc(Cl)cc2)C1(O)Cn1cncn1 (configuration not stated) | -1.67
CC(C)NC(=O)N1CC(=O)N(c2cc(Cl)cc(Cl)c2)C1=O | 0.394
CCOCn1c(-c2ccc(Cl)cc2)c(C#N)c(Br)c1C(F)(F)F | 14.2
[CH3][Sn]([CH3])([Cl])[Cl] | -1.2

Test system: not listed separately
Test: qHTS assay for small molecule agonists of the antioxidant response element (ARE) signaling pathway measured by Nrf2-dependant transcriptional activity (AID 720636; active means well fitted curve in the direction sought with a large enough effect in the repeat runs; an effect the other way counts as inactive or inconclusive; further: % of control where 0% means no effect)
Conditions: ARE-luc HepG2, Nrf2 luciferase reporter, 16 h; series mostly up to 92.4 µM
Outline: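 Nrf2-dependent transcription read as ONE-Glo luciferase signal from ARE-luc HepG2 reporter cells after 16 hr compound treatment at 37 C, 5% CO2, in assay medium with 1% dialyzed FBS.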

SMILES | Potency
CCOP(=O)(OCC)Oc1nc(Cl)c(Cl)cc1Cl | inactive
N#CC(Br)(Br)C(N)=O | inactive
CON=C(C(=O)OC)c1ccccc1CO/N=C(\C)c1cccc(C(F)(F)F)c1 | inactive
ClC1=C(Cl)[C@]2(Cl)[C@H]3[C@H]([C@@H]4C=C[C@H]3C4)[C@]1(Cl)C2(Cl)Cl | inactive
CC1(C)CCC(Cc2ccc(Cl)cc2)C1(O)Cn1cncn1 (configuration not stated) | inactive
CCOCn1c(-c2ccc(Cl)cc2)c(C#N)c(Br)c1C(F)(F)F | inactive
[CH3][Sn]([CH3])([Cl])[Cl] | inactive
